From PMC7862700, “An all-to-all approach to the identification of sequence-specific readers for epigenetic DNA modifications on cytosine”

Assays:
Experiment in all cases: DAPPL (digital affinity profiling via proximity ligation, sequencing); 10 mM Tris-HCl pH 7.5, 50 mM NaCl, 1 mM DTT, 4% glycerol, room temperature, 30 min; GST-TFs on glutathione beads, 16-mer random dsDNA library, 0.1% formaldehyde crosslink after washing; high values mean tight binding
Conditions in all cases: protein: recombinant; tags: N-terminal GST; dsDNA, one strand shown
[1] = target: T1, FEV (Homo sapiens, UniProt Q99581 1-238)
T1 sequence: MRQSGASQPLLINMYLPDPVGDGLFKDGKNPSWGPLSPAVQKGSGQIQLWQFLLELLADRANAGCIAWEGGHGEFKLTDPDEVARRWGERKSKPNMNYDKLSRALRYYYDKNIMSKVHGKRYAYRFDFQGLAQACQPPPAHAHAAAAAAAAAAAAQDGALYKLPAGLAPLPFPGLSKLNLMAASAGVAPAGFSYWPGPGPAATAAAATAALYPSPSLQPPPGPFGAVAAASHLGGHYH
Method in brief: (§1)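 A tag-only sample was pooled with DNA-barcoded human transcription factors that had been expressed in yeast as GST fusions and captured on glutathione beads. The pools were incubated for 30 min at room temperature with 200 nmole of a random double-stranded 16-mer DNA library in Tris/NaCl/DTT/glycerol buffer, then washed, crosslinked with 0.1% formaldehyde, proximity-ligated (BsaI/T4 ligase, 1 h, 37 °C), PCR-amplified and sequenced on an Illumina NextSeq500. Binding signal is each hexamer's read frequency for a factor divided by its frequency for the tag-only sample.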

[2] = target: ETV5 (Homo sapiens, UniProt P41161 1-510)
Sequence of ETV5 (P41161 whole entry): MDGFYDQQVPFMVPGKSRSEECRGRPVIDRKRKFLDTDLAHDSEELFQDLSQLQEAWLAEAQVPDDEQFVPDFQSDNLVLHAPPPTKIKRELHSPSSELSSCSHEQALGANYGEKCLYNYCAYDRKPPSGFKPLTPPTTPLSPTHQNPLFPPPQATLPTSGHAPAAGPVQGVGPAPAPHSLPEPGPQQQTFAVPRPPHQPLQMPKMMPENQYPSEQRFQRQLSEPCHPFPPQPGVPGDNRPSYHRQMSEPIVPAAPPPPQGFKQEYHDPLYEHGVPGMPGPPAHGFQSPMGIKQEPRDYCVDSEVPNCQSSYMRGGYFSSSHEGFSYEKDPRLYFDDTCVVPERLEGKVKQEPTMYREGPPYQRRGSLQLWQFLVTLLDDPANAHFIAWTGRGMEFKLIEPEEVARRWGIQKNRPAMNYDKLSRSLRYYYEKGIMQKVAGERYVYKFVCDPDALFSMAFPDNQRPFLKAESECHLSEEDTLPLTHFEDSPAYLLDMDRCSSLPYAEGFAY
Method in brief: as §1

[3] = target: T2, SPIC (Homo sapiens, UniProt Q8N5J4 1-248)
T2 sequence: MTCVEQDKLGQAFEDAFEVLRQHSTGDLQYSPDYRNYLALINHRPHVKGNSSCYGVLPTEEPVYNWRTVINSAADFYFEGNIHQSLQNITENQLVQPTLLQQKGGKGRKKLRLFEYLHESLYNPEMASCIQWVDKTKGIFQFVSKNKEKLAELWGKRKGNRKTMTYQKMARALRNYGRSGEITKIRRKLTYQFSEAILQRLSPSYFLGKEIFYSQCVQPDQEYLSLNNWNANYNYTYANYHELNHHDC
Method in brief: as §1

[4] = target: ELF4 (Homo sapiens, UniProt Q99607 1-663)
Sequence of ELF4 (Q99607 whole entry): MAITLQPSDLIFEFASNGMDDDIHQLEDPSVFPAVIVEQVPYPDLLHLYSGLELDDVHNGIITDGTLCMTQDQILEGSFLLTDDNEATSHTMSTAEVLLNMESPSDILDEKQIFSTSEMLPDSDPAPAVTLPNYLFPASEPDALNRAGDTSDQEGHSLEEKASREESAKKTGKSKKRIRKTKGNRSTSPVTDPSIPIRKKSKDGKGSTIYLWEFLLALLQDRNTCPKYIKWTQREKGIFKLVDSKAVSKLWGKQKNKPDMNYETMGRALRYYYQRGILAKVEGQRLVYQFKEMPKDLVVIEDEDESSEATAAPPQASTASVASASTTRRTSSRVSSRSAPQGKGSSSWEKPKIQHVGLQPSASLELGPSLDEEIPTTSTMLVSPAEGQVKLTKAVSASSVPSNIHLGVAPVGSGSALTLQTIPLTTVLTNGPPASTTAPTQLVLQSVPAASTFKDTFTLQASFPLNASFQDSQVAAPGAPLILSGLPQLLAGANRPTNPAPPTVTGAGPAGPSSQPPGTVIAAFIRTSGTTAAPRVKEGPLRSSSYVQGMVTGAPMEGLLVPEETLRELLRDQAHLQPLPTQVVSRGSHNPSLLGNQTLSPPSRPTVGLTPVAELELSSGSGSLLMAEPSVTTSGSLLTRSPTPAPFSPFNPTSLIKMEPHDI
Method in brief: as §1

[5] = target: T3, ELK4 (Homo sapiens, UniProt P28324-2 1-405)
T3 sequence: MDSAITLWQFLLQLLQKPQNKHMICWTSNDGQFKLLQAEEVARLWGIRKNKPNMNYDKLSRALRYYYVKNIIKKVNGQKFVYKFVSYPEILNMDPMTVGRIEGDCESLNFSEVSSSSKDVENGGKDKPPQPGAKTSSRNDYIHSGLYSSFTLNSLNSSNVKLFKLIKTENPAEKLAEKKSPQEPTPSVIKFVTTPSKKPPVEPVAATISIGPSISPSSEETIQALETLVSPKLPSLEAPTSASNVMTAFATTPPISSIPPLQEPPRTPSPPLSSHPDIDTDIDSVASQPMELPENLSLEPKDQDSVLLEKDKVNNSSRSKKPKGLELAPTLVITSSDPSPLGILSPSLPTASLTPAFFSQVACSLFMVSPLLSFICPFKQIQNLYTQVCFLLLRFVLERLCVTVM
Method in brief: as §1

[6] = target: T4, ETV2 (Homo sapiens, UniProt O00321 1-342)
T4 sequence: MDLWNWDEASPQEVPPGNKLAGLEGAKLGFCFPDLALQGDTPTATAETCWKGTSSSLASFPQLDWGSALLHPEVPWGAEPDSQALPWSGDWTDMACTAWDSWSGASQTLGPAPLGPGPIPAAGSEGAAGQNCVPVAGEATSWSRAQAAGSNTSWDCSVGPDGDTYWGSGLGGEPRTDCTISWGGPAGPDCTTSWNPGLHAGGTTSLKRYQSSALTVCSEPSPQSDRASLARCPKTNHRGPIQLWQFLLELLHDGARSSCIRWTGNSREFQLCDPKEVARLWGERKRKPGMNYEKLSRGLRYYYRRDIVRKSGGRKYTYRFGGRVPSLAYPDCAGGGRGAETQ
Method in brief: as §1

[7] = target: T5, ELF3 (Homo sapiens, UniProt P78545 1-371)
T5 sequence: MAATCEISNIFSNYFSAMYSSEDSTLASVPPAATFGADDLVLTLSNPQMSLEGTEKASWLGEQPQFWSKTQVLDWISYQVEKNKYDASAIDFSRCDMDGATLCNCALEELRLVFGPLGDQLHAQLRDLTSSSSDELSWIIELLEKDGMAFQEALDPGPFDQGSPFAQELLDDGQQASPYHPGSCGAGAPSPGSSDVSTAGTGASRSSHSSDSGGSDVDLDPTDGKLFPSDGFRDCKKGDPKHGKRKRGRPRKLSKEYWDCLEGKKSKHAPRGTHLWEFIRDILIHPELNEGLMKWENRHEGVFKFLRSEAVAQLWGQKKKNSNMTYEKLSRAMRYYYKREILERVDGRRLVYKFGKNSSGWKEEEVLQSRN
Method in brief: as §1

[8] = target: ETV1 (Homo sapiens, UniProt P50549 1-477)
Sequence of ETV1 (P50549 whole entry): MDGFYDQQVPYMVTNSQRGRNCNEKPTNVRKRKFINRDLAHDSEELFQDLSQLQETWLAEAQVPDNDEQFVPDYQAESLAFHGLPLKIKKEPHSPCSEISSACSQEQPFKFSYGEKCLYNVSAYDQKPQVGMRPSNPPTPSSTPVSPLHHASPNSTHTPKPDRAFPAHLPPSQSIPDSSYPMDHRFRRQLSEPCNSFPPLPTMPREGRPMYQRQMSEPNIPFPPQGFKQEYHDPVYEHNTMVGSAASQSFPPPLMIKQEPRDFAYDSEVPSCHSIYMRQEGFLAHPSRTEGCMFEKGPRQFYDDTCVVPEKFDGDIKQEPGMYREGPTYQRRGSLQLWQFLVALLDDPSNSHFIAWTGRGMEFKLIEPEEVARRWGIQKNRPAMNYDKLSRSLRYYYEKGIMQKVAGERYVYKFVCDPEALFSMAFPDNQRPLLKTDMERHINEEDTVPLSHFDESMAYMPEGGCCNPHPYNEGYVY
Method in brief: as §1

[9] = target: T6, ERF (Homo sapiens, UniProt P50548 1-548)
T6 sequence: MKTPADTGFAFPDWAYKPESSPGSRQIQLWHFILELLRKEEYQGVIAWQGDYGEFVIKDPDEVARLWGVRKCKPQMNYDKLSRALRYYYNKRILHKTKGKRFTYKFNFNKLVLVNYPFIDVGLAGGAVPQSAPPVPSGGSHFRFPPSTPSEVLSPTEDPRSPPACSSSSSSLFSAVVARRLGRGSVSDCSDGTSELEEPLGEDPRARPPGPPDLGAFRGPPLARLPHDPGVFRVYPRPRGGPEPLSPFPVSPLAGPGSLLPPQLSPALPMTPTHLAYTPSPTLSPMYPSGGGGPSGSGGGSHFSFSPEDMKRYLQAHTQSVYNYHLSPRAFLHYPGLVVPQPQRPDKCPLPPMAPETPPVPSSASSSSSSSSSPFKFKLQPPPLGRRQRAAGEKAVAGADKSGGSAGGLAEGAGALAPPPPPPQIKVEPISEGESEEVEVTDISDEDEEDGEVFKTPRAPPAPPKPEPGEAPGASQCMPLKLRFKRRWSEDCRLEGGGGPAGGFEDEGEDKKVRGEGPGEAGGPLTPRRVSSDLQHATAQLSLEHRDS
Method in brief: as §1

[10] = target: T7, ETV3L (Homo sapiens, UniProt Q6ZN32 1-361)
T7 sequence: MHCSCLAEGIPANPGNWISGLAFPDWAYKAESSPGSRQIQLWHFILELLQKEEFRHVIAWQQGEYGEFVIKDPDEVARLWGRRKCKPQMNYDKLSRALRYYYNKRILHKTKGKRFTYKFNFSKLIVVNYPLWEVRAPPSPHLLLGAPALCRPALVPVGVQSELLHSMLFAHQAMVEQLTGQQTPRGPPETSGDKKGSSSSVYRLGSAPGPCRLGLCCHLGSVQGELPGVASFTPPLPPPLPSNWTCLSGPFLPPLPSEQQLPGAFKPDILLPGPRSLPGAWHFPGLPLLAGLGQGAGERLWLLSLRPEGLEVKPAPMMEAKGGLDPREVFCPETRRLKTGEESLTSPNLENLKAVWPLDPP
Method in brief: as §1

[11] = target: T8, ETS2 (Homo sapiens, UniProt P15036 1-469)
T8 sequence: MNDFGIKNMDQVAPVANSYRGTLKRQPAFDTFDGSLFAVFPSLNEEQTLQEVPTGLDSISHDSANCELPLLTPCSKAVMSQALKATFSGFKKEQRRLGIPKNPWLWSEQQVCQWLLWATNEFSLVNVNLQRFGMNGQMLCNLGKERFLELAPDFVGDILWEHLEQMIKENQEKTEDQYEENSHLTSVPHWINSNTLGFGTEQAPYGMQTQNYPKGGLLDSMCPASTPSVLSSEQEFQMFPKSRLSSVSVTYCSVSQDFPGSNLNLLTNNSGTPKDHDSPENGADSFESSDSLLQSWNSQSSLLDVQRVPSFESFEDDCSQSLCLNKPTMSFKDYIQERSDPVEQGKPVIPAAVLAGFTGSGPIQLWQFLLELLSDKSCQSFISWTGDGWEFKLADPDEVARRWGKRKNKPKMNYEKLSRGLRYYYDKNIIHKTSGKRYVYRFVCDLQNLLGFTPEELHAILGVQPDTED
Method in brief: as §1

[12] = target: T9, SPDEF (Homo sapiens, UniProt O95238 1-335)
T9 sequence: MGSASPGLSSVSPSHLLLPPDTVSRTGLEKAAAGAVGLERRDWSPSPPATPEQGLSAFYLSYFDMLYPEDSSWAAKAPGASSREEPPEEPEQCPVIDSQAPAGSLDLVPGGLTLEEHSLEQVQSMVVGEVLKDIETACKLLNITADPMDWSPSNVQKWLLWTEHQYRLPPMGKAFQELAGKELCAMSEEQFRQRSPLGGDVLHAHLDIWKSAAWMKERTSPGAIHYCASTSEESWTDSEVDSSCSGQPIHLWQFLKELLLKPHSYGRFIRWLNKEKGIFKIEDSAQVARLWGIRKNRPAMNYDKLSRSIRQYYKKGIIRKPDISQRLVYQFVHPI
Method in brief: as §1

[13] = target: T10, ETV7 (Homo sapiens, UniProt Q9Y603 1-341)
T10 sequence: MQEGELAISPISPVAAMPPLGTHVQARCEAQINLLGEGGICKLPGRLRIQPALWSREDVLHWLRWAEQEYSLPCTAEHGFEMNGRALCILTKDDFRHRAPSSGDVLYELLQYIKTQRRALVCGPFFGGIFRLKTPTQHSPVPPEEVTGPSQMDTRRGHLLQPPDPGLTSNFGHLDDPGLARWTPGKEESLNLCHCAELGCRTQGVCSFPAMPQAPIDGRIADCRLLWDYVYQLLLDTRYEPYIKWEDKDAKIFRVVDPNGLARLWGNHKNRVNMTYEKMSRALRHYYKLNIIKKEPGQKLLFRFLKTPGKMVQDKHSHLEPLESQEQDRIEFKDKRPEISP
Method in brief: as §1

[14] = target: T11, ELF5 (Homo sapiens, UniProt Q9UKW6-2 1-255)
T11 sequence: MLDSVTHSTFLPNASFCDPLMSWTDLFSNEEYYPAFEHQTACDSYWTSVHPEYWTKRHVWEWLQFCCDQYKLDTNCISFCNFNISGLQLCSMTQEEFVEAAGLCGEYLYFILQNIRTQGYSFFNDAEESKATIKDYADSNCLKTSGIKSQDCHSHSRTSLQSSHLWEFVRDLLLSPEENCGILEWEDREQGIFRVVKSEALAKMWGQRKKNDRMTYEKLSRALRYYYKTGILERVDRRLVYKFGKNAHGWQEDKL
Method in brief: as §1

[15] = target: T12, ETV3 (Homo sapiens, UniProt P41162-2 1-143)
T12 sequence: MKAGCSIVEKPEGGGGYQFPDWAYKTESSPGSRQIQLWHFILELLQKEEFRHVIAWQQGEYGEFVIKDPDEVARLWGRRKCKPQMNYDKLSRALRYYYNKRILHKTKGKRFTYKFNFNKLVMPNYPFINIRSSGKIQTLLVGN
Method in brief: as §1

[16] = target: ETV6 (Homo sapiens, UniProt P41212 1-452)
Sequence of ETV6 (P41212 whole entry): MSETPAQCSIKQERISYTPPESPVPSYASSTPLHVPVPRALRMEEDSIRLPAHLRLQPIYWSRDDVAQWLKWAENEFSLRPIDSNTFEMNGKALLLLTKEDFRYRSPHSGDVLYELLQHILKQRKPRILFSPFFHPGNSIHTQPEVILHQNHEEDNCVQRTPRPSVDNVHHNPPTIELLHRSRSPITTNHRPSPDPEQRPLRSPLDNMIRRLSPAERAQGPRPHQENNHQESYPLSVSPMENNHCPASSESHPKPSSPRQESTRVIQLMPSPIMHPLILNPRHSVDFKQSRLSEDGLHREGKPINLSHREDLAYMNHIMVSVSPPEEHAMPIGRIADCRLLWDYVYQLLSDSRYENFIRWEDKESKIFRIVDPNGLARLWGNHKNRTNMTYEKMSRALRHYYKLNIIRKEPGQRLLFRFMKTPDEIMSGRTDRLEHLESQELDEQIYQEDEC
Method in brief: as §1

| Sequence | binding signal [1] | binding signal [2] | binding signal [3] | binding signal [4] | binding signal [5] | binding signal [6] | binding signal [7] | binding signal [8] | binding signal [9] | binding signal [10] | binding signal [11] | binding signal [12] | binding signal [13] | binding signal [14] | binding signal [15] | binding signal [16] |
| --- | --- | --- | --- | --- | --- | --- | --- | --- | --- | --- | --- | --- | --- | --- | --- | --- |
| CGTATC | 1.28 fold enrichment (6-mer frequency, TF over GST control) | 1.13 fold enrichment (6-mer frequency, TF over GST control) | 1.19 fold enrichment (6-mer frequency, TF over GST control) | 1.2 fold enrichment (6-mer frequency, TF over GST control) | 1.16 fold enrichment (6-mer frequency, TF over GST control) | 1.15 fold enrichment (6-mer frequency, TF over GST control) | 1.13 fold enrichment (6-mer frequency, TF over GST control) | 1.18 fold enrichment (6-mer frequency, TF over GST control) | 1.15 fold enrichment (6-mer frequency, TF over GST control) | 1.24 fold enrichment (6-mer frequency, TF over GST control) | 1.11 fold enrichment (6-mer frequency, TF over GST control) | 1.57 fold enrichment (6-mer frequency, TF over GST control) | 1.1 fold enrichment (6-mer frequency, TF over GST control) | 1.19 fold enrichment (6-mer frequency, TF over GST control) | 1.28 fold enrichment (6-mer frequency, TF over GST control) | 1.09 fold enrichment (6-mer frequency, TF over GST control) |
| GTCCTT | 1.29 fold enrichment (6-mer frequency, TF over GST control) | 1.19 fold enrichment (6-mer frequency, TF over GST control) | 1.23 fold enrichment (6-mer frequency, TF over GST control) | 1.21 fold enrichment (6-mer frequency, TF over GST control) | 1.15 fold enrichment (6-mer frequency, TF over GST control) | 1.31 fold enrichment (6-mer frequency, TF over GST control) | 1.16 fold enrichment (6-mer frequency, TF over GST control) | 1.13 fold enrichment (6-mer frequency, TF over GST control) | 1.14 fold enrichment (6-mer frequency, TF over GST control) | 1.29 fold enrichment (6-mer frequency, TF over GST control) | 1.28 fold enrichment (6-mer frequency, TF over GST control) | 1.29 fold enrichment (6-mer frequency, TF over GST control) | 1.11 fold enrichment (6-mer frequency, TF over GST control) | 1.43 fold enrichment (6-mer frequency, TF over GST control) | 1.18 fold enrichment (6-mer frequency, TF over GST control) | 1.26 fold enrichment (6-mer frequency, TF over GST control) |
